Test [1] concerns OV90. The test is described as follows: Primary qHTS to identify gynecologic anti-cancer compounds using libraries of approved drugs and bioactive compounds (AID 1345084). Also: nearly all actives have a fitted effect of over 55% in size. Also: potency is read from the fitted curve at half-maximal effect. Particulars: Gynecologic cancer cell panel viability, ATPlite luminescence, 48 h; series mostly up to 57.5 µM. In short, it runs like this:
(§1)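 In this quantitative HTS, cell killing is estimated from loss of ATP-dependent luciferase light. Cells see five compound concentrations over a 48 h exposure.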

Test [2] relates to PA-1. The test is described as above. Particulars: Gynecologic cancer cell panel viability, ATPlite luminescence, 48 h; series mostly up to 57.5 µM. The method in brief:
as §1

Test [3] has as its system Tov-21-G. The description is as above. As to conditions: Gynecologic cancer cell panel viability, ATPlite luminescence, 48 h; series mostly up to 57.5 µM. In short, it runs like this: as §1
The subject of test [4] is Tov112D. The test is described as above. As to conditions: Gynecologic cancer cell panel viability, ATPlite luminescence, 48 h; series mostly up to 57.5 µM. In short, it runs like this: as §1
A general note: Cellular ATP, detected with luciferase, serves as a proxy for viable cell number.

The nature of test [5]: Drug repurposing screens with cells derived from glioblastoma tumor samples (AID 1345199). Also: nearly all actives have a fitted effect of over 40% in size. Also: potency is read from the fitted curve at half-maximal effect. As to activity, negative = cell killing: % is scaled to controls: 0 for no effect and ±100 for the full control effect. Particulars: GBM patient neurospheres viability, ATP luminescence, 48 h. In short, it runs like this: (§2)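 Four patient lines of CD133+ GBM neurospheres were screened at several concentrations; hits were retested in those lines plus three slower-growing GBM lines, using 48-hour treatment and ATP-based viability.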

In test [6] the test system is astro. The test is described as above. As to conditions: viability, ATP luminescence, 48 h; series mostly up to 45.9 µM. The method in brief: as §2
A short description of test [7]: qHTS assay for small molecule activators of the human pregnane X receptor (PXR) signaling pathway (AID 720659; call rule not given here; also: 0% is about no effect). Background: Quantitative high-throughput screening tests each substance at several concentrations.
Test [8] has as its system SKOV3. The experiment in a line: Primary qHTS to identify gynecologic anti-cancer compounds using libraries of approved drugs and bioactive compounds (AID 1345084). Also: nearly all actives have a fitted effect of over 55% in size. Also: potency is read from the fitted curve at half-maximal effect. As to conditions: Gynecologic cancer cell panel viability, ATPlite luminescence, 48 h; series mostly up to 57.5 µM. The method in brief:
as §1

Test [9] concerns the target Nuclear receptor subfamily 1 group I member 2 (Rattus norvegicus) (UniProt Q9R1A7). The test is described as follows: qHTS assay for small molecule activators of the rat pregnane X receptor (rPXR) signaling pathway (AID 651751; call rule not given here; also: 0% is about no effect). As to conditions: rPXR reporter cells, luciferase (One-Glo), 24 h.
A short description of test [10]: qHTS assay to identify inhibitors of the type 1 interferon - major histocompatibility complex class I in skeletal muscle: Counter screen cell viability and HiBit confirmation (AID 1347412). Also: potency is read from the fitted curve at half-maximal effect; nearly all actives have a fitted effect of over 60% in size. As to conditions: iHSKM muscle cells + IFN-b, HiBiT or CellTiter-Glo, 24 h; HiBiT. The method in brief:
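Human myoblast knock-in line, 4.0 ng/ml IFN-beta stimulation, 24 h compound treatment. Endpoints: HiBiT lytic luminescence (HLA-B level) and CellTiter Glo (ATP). Dosing 12 concentrations, 3-fold steps, 46 uM highest final.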

[11] abbreviates: at 45.9 µM (top of the series), tumour line B.
[12] abbreviates: at 45.9 µM (top of the series), tumour line D.
Setting [13] is: at 46.1 µM (top of the series), tumour line C.
Setting [14] is: at 46 µM (top of the series), tumour line A.
Where [15] appears, read: at 20 µM (top of the series), tumour line C.

“And” between values parts separate entries of the source, which are not always exact repeats. Equal values may be shown once. A number with no mark means an inactive call. Results filed as inconclusive are left out. The source made the active and inactive calls. Unless noted, calls follow the shape of the dose curve; as a rule, active = well fitted curve in the direction sought with a large enough effect; inconclusive = small, poorly fitted or top-dose-only effect, or another doubt; inactive = no such curve, though single readings can be large; an effect the other way counts as inactive or inconclusive.

Sequence of Nuclear receptor subfamily 1 group I member 2 (Rattus norvegicus) (Q9R1A7 whole entry, looked up): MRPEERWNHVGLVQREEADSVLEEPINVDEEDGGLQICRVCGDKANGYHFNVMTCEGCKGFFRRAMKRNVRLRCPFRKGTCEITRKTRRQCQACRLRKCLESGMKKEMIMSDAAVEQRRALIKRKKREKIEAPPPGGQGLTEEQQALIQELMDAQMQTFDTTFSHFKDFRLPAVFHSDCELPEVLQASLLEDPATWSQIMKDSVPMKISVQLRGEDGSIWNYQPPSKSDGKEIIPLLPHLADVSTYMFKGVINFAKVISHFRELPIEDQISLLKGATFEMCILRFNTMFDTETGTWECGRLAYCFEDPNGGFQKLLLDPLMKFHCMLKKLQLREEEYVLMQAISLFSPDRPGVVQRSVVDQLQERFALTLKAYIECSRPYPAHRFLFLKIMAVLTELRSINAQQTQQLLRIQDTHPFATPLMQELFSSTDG

Take `CCN1CCC[C@H]1CNC(=O)c1c(O)c(Cl)cc(Cl)c1OC`: the Potency entry in [1], in test [2], in test [3], in test [4] and in test [6] was “inactive” in each case. The activity, negative = cell killing in test [5] (setting [11]) was -11.9%; in test [5] (setting [12]), 3.21%; in test [5] (setting [13]) it was 9.16%.
For `COc1cc(Cc2cnc(N)nc2N)cc(OC)c1OC`, the Potency result in test [1], in test [2], in test [3], in [4] and in test [6] was “inactive” each time. Further, the activity, negative = cell killing in test [5] (setting [11]) is 10.7%; in [5] (setting [12]), -9.7%; in test [5] (setting [13]), -10.9%. For the same molecule, in test [7], the molecule was called inactive.
Consider `O=c1[nH]c(=O)n([C@H]2C[C@H](O)[C@@H](CO)O2)cc1Br`, for which the Potency result in [1], in test [2], in test [8], in test [3], in test [4] and in test [6] was “inactive” in each case. In addition, the activity, negative = cell killing in test [5] (setting [11]) was -18.1%; in [5] (setting [12]), 7.04%; in test [5] (setting [13]), -12.6%. For the same molecule, the molecule was called inactive in test [7].
As for `COC(=O)[C@H]1[C@H]2C[C@@H]3c4[nH]c5cc(OC)ccc5c4CCN3C[C@H]2C[C@@H](OC(=O)c2cc(OC)c(OC)c(OC)c2)[C@@H]1OC`, the Potency result in test [1], in test [2], in test [8], in test [3], in [4] and in test [6] was “inactive” throughout. Besides, in [5] (setting [11]), the activity, negative = cell killing was -27.8%. Also, the Potency in test [5] (tumour line A) was 5.01 µM (active).
With `COc1ccc(CN(CCN(C)C)c2ccccn2)cc1`, the Potency result in test [1], in [2], in test [8], in test [3] and in test [4] was “inactive” throughout. For the same molecule, the activity, negative = cell killing in [5] (setting [11]) was -3.6%; in [5] (setting [13]), -2.37%. Moreover, in test [5] (tumour line A), the Potency is 35.5 µM (active). Besides, in test [9], the max response is 7.02%.
On to `CCCN(CCC)CCc1cccc2c1CC(=O)N2`, for which the Potency entry in [1], in test [2], in test [8], in [3], in [4] and in test [6] was “inactive” each time. Further, the activity, negative = cell killing in test [5] (setting [11]) is -4.59%; in [5] (setting [12]) it was 4.33%; in [5] (setting [13]), 2.12%.
Take `O=C(O)CCCCCCCC(=O)O`: the Potency entry in test [1], in [2], in test [8], in test [3] and in [4] was “inactive” in each case. The activity, negative = cell killing in test [5] (setting [11]) was -8.57%; in test [5] (setting [12]), -5.03%; in [5] (setting [13]) it was -6.63%. The max response in [9] is -2.29%. Also, in test [7], the call was inactive.
Turning to `Cc1nnc(SCC2=C(C(=O)O)N3C(=O)[C@@H](NC(=O)Cn4cnnn4)[C@H]3SC2)s1`, the Potency result in test [1], in [2], in [8], in test [3], in test [4] and in [6] was “inactive” throughout. The activity, negative = cell killing in [5] (setting [11]) was -10.7%; in [5] (setting [12]) it was -8.75%; in [5] (setting [13]), -9.01%.
In the case of `CCCCNc1c(C(=O)OCC)c(C)nc2c1cnn2CC`, the Potency entry in [1], in test [2], in test [3], in test [4] and in test [6] was “inactive” throughout. The activity, negative = cell killing in test [5] (setting [11]) is -23.3%. For the same molecule, in [5] (tumour line A), the Potency is 12.6 µM (active).
Take `NC(=O)N1c2ccccc2C=Cc2ccccc21`: the Potency entry in test [1], in [2], in test [3] and in [4] was “inactive” each time. Also, the activity, negative = cell killing in test [5] (setting [11]) is -0.221%; in test [5] (setting [12]), -27.4%; in test [5] (setting [14]), -32.7%; in test [5] (setting [13]), -16.6%. In addition, in test [9], the max response was 5.91% and 3.5%.
On to `CNC1(C)C2CCC(C2)C1(C)C` (stereo not drawn), for which the Potency entry in test [1], in [2], in [3] and in [4] was “inactive” in each case. Also, the results for the activity, negative = cell killing in test [5] (setting [11]), in test [5] (setting [12]) and in [5] (setting [13]) were 1.71%, 0.479% and 3.06%, respectively.
With `CN(C)[C@@H]1C(=O)C(C(N)=O)=C(O)[C@@]2(O)C(=O)C3=C(O)c4c(O)ccc(Cl)c4[C@@H](O)[C@H]3C[C@@H]12`, the Potency result in [1], in [2], in test [8], in test [3], in [4] and in test [6] was “inactive” in each case. The activity, negative = cell killing in [5] (setting [11]) is -11.7%; in test [5] (setting [12]) it was -27%; in test [5] (setting [13]), -29.4%.
Consider `CC(=O)[C@]1(O)Cc2c(O)c3c(c(O)c2[C@@H](O[C@H]2C[C@H](N)[C@H](O)[C@H](C)O2)C1)C(=O)c1ccccc1C3=O`, for which the Potency in [1] was 3.16 µM (active); in test [2] it was 0.282 µM (active); in test [8], 1.78 µM (active); in [3], 0.794 µM (active); in [4], 0.562 µM (active); in test [10] it was 0.883 µM (active).
Take `Nc1ncn([C@@H]2O[C@H](CO)[C@@H](O)[C@H]2O)c(=O)n1`: the Potency result in test [1] is “inactive”. In addition, the values for the Potency in test [2], in [3] and in [10] were 10 µM (active), 12.6 µM (active) and 14 µM (active), respectively. Also, the molecule was called inactive in test [7].
In the case of `Cc1cccc(C)c1NC(=O)C(C)N` (stereo not drawn), the Potency result in [1], in [2], in test [8], in [3], in test [4] and in test [6] was “inactive” throughout. Further, the activity, negative = cell killing in test [5] (setting [15]) is 6.4%; in test [5] (at 21.2 µM (top of the series), tumour line B) it was -16.9%; in [5] (at 21.2 µM (top of the series), tumour line D), 1.82%.
With `c1ccc2c(c1)CCCC2C1=NCCN1` (stereo not drawn), the Potency result in [1], in test [2], in test [3], in [4] and in test [6] was “inactive” throughout. Also, the activity, negative = cell killing in test [5] (setting [11]) was 0.679%; in test [5] (setting [12]), 3.62%; in test [5] (setting [13]) it was -14.8%.
As to `CCCCNc1ccc(C(=O)OCCN(C)C)cc1`, the Potency result in test [1], in test [2], in test [8], in test [3], in [4] and in test [6] was “inactive” each time. In addition, in test [5] (setting [15]), the activity, negative = cell killing is -9.33%. Further, the Potency in [5] (tumour line A) is 14.1 µM (active).
As for `CC(=O)Nc1nnc(S(N)(=O)=O)s1`, the Potency entry in test [1], in test [2], in [3], in [4] and in test [6] was “inactive” each time. The activity, negative = cell killing is -5.69% in [5] (setting [11]), 0.278% in test [5] (setting [12]), 1.18% in test [5] (setting [14]) and -27.5% in [5] (setting [13]). In addition, the max response in test [9] was 0.356%. Also, the call in test [7] was inactive.
Take `COc1ccc2c(c1OC)C(=O)O[C@@H]2[C@H]1c2c(cc3c(c2OC)OCO3)CCN1C`: the Potency result in test [1], in test [2], in test [3], in test [4] and in test [6] was “inactive” throughout. Moreover, the activity, negative = cell killing is -11.4% in test [5] (setting [11]), -14.1% in test [5] (setting [12]) and 1.26% in test [5] (setting [13]).
Regarding `C[N+](C)(C)CCOC(N)=O`, the Potency result in test [1], in test [2], in test [8], in [3], in [4] and in test [6] was “inactive” throughout. Further, the activity, negative = cell killing was -5.35% in [5] (setting [11]), -11.4% in test [5] (setting [12]) and -0.881% in test [5] (setting [13]).

The record behind these values is PubChem BioAssay (NCATS).
